Reference: ChEMBL document CHEMBL3433997, “St. Jude Leishmania screening dataset” (2016)

Experiments:
Format in all cases: functional
[1] = molecular target: Solute carrier family 2, facilitated glucose transporter member 1 (Homo sapiens) (UniProt P11166); test: ST_JUDE_LEISH: Cytotoxicity at 2uM final concentration against transgenic Leishmania Mexicana promastigotes LmGLUT1 that are glucose transport deficient and complemented with the human glucose transporter GLUT1. Activity is measured by DNA content using SYBR green in vitro
[2] = molecular target: Hexose transporter 1 (Plasmodium falciparum) (UniProt O97467); test: ST_JUDE_LEISH: Cytotoxicity at 2uM final concentration against transgenic Leishmania Mexicana promastigotes LmPfHT that are glucose transport deficient and complemented with the Plasmodium falciparum hexose transporter. Activity is measured by DNA content using SYBR green in vitro
[3] = molecular target: Glucose transporter (Leishmania mexicana) (UniProt O61059); test: ST_JUDE_LEISH: Cytotoxicity at 2uM final concentration against transgenic Leishmania Mexicana promastigotes LmGT2 that are glucose transport deficient and complemented with the L. Mexicana glucose transporter 2. Activity is measured by DNA content using SYBR green in vitro

Sequence of Solute carrier family 2, facilitated glucose transporter member 1 (Homo sapiens) (P11166 whole entry): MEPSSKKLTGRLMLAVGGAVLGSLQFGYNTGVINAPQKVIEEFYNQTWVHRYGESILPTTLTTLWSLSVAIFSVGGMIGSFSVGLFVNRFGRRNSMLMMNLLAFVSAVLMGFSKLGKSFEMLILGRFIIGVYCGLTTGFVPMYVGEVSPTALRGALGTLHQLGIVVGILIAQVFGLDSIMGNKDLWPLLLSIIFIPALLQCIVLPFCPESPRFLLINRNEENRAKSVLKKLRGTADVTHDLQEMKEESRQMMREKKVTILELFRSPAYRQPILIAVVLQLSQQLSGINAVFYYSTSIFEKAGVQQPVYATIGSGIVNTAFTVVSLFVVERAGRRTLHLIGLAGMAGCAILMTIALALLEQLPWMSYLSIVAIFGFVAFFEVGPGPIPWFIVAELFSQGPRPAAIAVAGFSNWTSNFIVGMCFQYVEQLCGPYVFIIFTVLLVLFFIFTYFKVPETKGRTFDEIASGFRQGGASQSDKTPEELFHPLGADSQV

## COc1ccc(CCNCCCCCCNCCc2ccc(Cl)c3ccccc23)cc1OC
[1]
  inhibition: 0.11%
[2]
  inhibition: 0.21%
[3]
  inhibition: 2.66%

## CN(C)c1ccc(-c2csc(C(=O)NC3CCN(Cc4ccc(C(C)(C)C)cc4)C3)c2)cc1 (stereo not given)
[1]
  inhibition: 5.6%
[2]
  inhibition: 5.58%
[3]
  inhibition: 5.56%

## COc1cccc(CN2CCCC(CCC(=O)Nc3ccc(C(F)(F)F)cc3)C2)c1O (stereo not given)
[1]
  inhibition: 1.04%
[2]
  inhibition: 2.12%
[3]
  inhibition: 1.85%

## Cc1nc(-c2cccc(NC(C)C(=O)Nc3cc(C(F)(F)F)ccc3N3CCOCC3)c2)cs1 (stereo not given)
[1]
  inhibition: 0.08%
[2]
  inhibition: 0.47%
[3]
  inhibition: 0.96%

## C=C(C)COc1ccc(-c2n[nH]c(C(F)(F)F)c2-c2ccccc2OC)c(O)c1
[1]
  inhibition: 8.67%
[2]
  inhibition: 6.88%
[3]
  inhibition: 6.48%

## CNC(=O)c1cnc(Nc2ccc(N3CCN(C)CC3)c(C)c2)nc1NC
[1]
  inhibition: -0.78%
[2]
  inhibition: -3.69%
[3]
  inhibition: 3.79%

## COCCCN=C(S)NN=C(C)c1ccccn1
[1]
  inhibition: 0.61%
[2]
  inhibition: -0.03%
[3]
  inhibition: 0%

## CN(C)[C@@H]1C(O)=C(C(N)=O)C(=O)[C@@]2(O)C(O)=C3C(=O)c4c(O)ccc(C#Cc5ccccn5)c4C[C@H]3C[C@@H]12
[1]
  inhibition: 1.83%
[2]
  inhibition: -0.62%
[3]
  inhibition: 0.74%

## Cc1cc(Nc2ccc(C)c(C)c2)n2nc(C)nc2n1
[1]
  inhibition: 5.08%
[2]
  inhibition: 5.03%
[3]
  inhibition: 5.46%

## COc1ccc2nccc([C@@H](O)CN3CCC(NCc4ccc5c(c4)OCCO5)CC3)c2c1
[1]
  inhibition: 6.76%
[2]
  inhibition: 5.93%
[3]
  inhibition: 0.41%

## CC(C)CNCc1cccc(-c2cccc(CN(CCN(C)C)C(=O)NCCc3ccccc3)c2)c1
[1]
  inhibition: -1.09%
[2]
  inhibition: -0.75%
[3]
  inhibition: -4.18%

## Cc1cccc2nc(-c3cccc(-c4cccc(NC(=O)Cc5c[nH]cn5)c4)c3)[nH]c12
[1]
  inhibition: 1.54%
[2]
  inhibition: 2.27%
[3]
  inhibition: 2.94%

## Cc1cccc2nc(-c3ccc(-c4ccc(NC(=O)C(=O)c5cccn5C)cc4)cc3)[nH]c12
[1]
  inhibition: 5.06%
[2]
  inhibition: 1.84%
[3]
  inhibition: 0.5%

## COc1ccc2nccc([C@@H](O)CN3CCC(NCc4cc5ccccc5[nH]4)CC3)c2n1
[1]
  inhibition: 46%
[2]
  inhibition: 59.2%
[3]
  inhibition: 62.5%

## Cc1cccc2nc(-c3ccc(-c4ccc(CNC(C)C)cc4)cc3)[nH]c12
[1]
  inhibition: 21.6%
[2]
  inhibition: 25.1%
[3]
  inhibition: 15.7%
